# Assay results from publication PMC11006913.
# Substitutions are numbered along the chain they refer to.
# Key:
# Assay in all cases: PBM; 200 nM protein, PBS
# Details in all cases: dsDNA, one strand shown
# SIX6 [1] = biological target: T1, SIX6 (Homo sapiens, UniProt O95475 114-200, L167I)
# T1 sequence: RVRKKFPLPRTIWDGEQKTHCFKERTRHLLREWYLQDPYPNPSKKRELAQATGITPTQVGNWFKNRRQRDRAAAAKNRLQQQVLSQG
# SIX6 [2] = biological target: T2, SIX6 (Homo sapiens, UniProt O95475 114-200, T165P)
# T2 sequence: T1 sequence with T52P, I54L
# SIX6 [3] = biological target: T3, SIX6 (Homo sapiens, UniProt O95475 114-200, L167M)
# T3 sequence: T1 sequence with I54M
# SIX6 [4] = biological target: T4, SIX6 (Homo sapiens, UniProt O95475 114-200, T165G)
# T4 sequence: T1 sequence with T52G, I54L
# SIX6 [5] = biological target: T5, SIX6 (Homo sapiens, UniProt O95475 114-200, T139Q)
# T5 sequence: T1 sequence with T26Q, I54L
# SIX6 [6] = biological target: T6, SIX6 (Homo sapiens, UniProt O95475 114-200, L167V)
# T6 sequence: T1 sequence with I54V
# SIX6 [7] = biological target: T7, SIX6 (Homo sapiens, UniProt O95475 114-200, T165I)
# T7 sequence: T1 sequence with T52I, I54L
sequence,measurement,setting,value
CCCGGCGG,binding signal,SIX6 [1],"9.11 upbm affinity estimate (log intensity, higher = more binding, comparable within an allelic series)"
same,binding signal,SIX6 [2],"8.96 upbm affinity estimate (log intensity, higher = more binding, comparable within an allelic series)"
same,binding signal,SIX6 [3],"9 upbm affinity estimate (log intensity, higher = more binding, comparable within an allelic series)"
same,binding signal,SIX6 [4],"9.14 upbm affinity estimate (log intensity, higher = more binding, comparable within an allelic series)"
same,binding signal,SIX6 [5],"9.18 upbm affinity estimate (log intensity, higher = more binding, comparable within an allelic series)"
same,binding signal,SIX6 [6],"9.07 upbm affinity estimate (log intensity, higher = more binding, comparable within an allelic series)"
same,binding signal,SIX6 [7],"9.08 upbm affinity estimate (log intensity, higher = more binding, comparable within an allelic series)"
